# Results from the supplement of paper PMC6555819.
# How the values were obtained:
# Assay in all cases: PBM binding z-score (relative to random genomic background probes); higher = stronger binding; sequences stand for … in GC…GCGATTGACAGCGTAGAATGAAGG
# [1] = tested on: FXR:RXRa (NR concentration 270 nM, RXRa partner concentration 90 nM)
# In short: (§1)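 Ligand-free nuclear receptor dimers were bound for 1 h to custom Agilent 4×180K protein-binding microarrays. Detection used antibodies against each partner (one per run). Binding z-scores rest on regression-normalized fluorescence, with random background probes as the reference.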
# [2] = tested on: LXRa:RXRa (NR concentration 270 nM, RXRa partner concentration 90 nM)
# In short: as §1
# [3] = tested on: LXRa homodimer (NR concentration 270 nM)
# In short: as §1
# [4] = tested on: LXRb:RXRa (NR concentration 270 nM, RXRa partner concentration 90 nM)
# In short: as §1
# [5] = tested on: LXRb homodimer (NR concentration 270 nM)
# In short: as §1
# [6] = tested on: PPARa:RXRa (NR concentration 270 nM, RXRa partner concentration 90 nM)
# In short: as §1
# [7] = tested on: PPARg:RXRa (NR concentration 180 nM, RXRa partner concentration 90 nM)
# In short: as §1
# [8] = tested on: PPARg:RXRa 270nM:90nM, anti-RXR (NR concentration 270 nM, RXRa partner concentration 90 nM)
# In short: as §1
# [9] = tested on: PPARg:RXRa 30nM:10nM, anti-RXR (NR concentration 30 nM, RXRa partner concentration 10 nM)
# In short: as §1
# [10] = tested on: PPARg:RXRa 90nM:30nM, anti-RXR (NR concentration 90 nM, RXRa partner concentration 30 nM)
# In short: as §1
# [11] = tested on: PPARg:RXRa DBDmut IVT, anti-RXR (DBD mutation: RXRa K156A/R161A, NR concentration 270 nM, RXRa partner concentration 90 nM)
# In short: as §1
# [12] = tested on: PPARg:RXRa IVT, anti-PPARg (NR concentration 270 nM, RXRa partner concentration 90 nM)
# In short: as §1
# [13] = tested on: PPARg DBDmut:RXRa IVT, anti-PPARg (DBD mutation: PPARg1 K132A/R137A, NR concentration 270 nM, RXRa partner concentration 90 nM)
# In short: as §1
# [14] = tested on: PPARg DBDmut IVT, anti-PPARg (DBD mutation: PPARg1 K132A/R137A, NR concentration 270 nM)
# In short: as §1
# [15] = tested on: PPARg homodimer (NR concentration 180 nM)
# In short: as §1
# [16] = tested on: PXR:RXRa (NR concentration 270 nM, RXRa partner concentration 90 nM)
# In short: as §1
# [17] = tested on: PXR homodimer (NR concentration 270 nM)
# In short: as §1
# [18] = tested on: RARa:RXR (NR concentration 270 nM, RXRa partner concentration 90 nM)
# In short: as §1
# [19] = tested on: RARa homodimer (NR concentration 270 nM)
# In short: as §1
# [20] = tested on: RARb:RXRa (NR concentration 270 nM, RXRa partner concentration 90 nM)
# In short: as §1
Sequence,PBM binding z-score [1],PBM binding z-score [2],PBM binding z-score [3],PBM binding z-score [4],PBM binding z-score [5],PBM binding z-score [6],PBM binding z-score [7],PBM binding z-score [8],PBM binding z-score [9],PBM binding z-score [10],PBM binding z-score [11],PBM binding z-score [12],PBM binding z-score [13],PBM binding z-score [14],PBM binding z-score [15],PBM binding z-score [16],PBM binding z-score [17],PBM binding z-score [18],PBM binding z-score [19],PBM binding z-score [20]
CCGACTGGGGCATAAGGTTACCAAAAGCCAGCCC,0.243,1.26,-0.202,0.884,-1.26,2.36,2.34,3.15,0.904,2.48,2.7,3.25,-0.301,-0.942,0.779,0.576,-0.64,1.73,0.0494,1.81
TCTCGGAAGACACGAAGGTCAGAGCTTTCCAGAG,0.883,0.652,-0.454,0.74,-0.988,1.79,0.356,1.57,2.55,1.71,1.64,0.221,-0.344,-0.823,0.689,1.12,-0.144,1.53,-0.631,2.27
CCGAGTAGGTTAAGGGGCATTCAGGCAACGGTGA,0.765,0.894,-0.155,1.02,-0.297,3.51,6.06,6.42,4.16,6.65,3.63,4.08,-0.405,-0.995,0.976,0.49,0.0402,1.39,0.293,1.51
AGAACGAGGGCAATTAGTTGATAGCACGGGTGGC,0.559,0.389,-0.309,0.306,-0.23,1.64,1.31,0.81,-0.134,0.104,3.45,2.65,0.442,-0.255,0.218,0.729,1.02,0.412,0.215,2.06
TTACCAAGGTGAAGGTCGTCGATCCCTCTGTAGA,1.32,1.01,-0.48,1.09,-0.788,2.6,3.62,4.16,2.47,4.28,1.94,3.33,0.0568,0.108,0.887,1.24,-0.288,1.64,-0.604,2.36
TCTTGTAGATCATGCAGGTTAAGAAAGCCTGAGT,0.492,0.415,-0.144,0.657,-0.00581,1.14,-0.222,1.51,2.51,2.08,1.44,0.879,0.847,1.07,0.117,0.641,0.527,0.812,0.221,0.285
